Assay results from PubChem BioAssay (Tox21).
Records with an inconclusive call do not appear. Calls of active or inactive are those of the source. Unless noted, calls follow the shape of the dose curve; as a rule, active = well fitted curve in the direction sought with a large enough effect in the repeat runs; inconclusive = weak or mixed curves; inactive = no such curve, though single readings can be large; an effect the other way counts as inactive or inconclusive.

Legend:
[1] = qHTS assay to identify small molecule antagonists of the vitamin D receptor (VDR) signaling pathway - cell viability counter screen (AID 743225); also: nearly all actives have a fitted effect of over 50% in size
In short: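 VDR-UAS-bla HEK 293T cells were plated and incubated 4 h at 37C, then dosed with compound plus 3 nM (final) 1-alpha,25-dihydroxyvitamin D3 for 16 h. After the 2 h beta-lactamase read, viability in the same wells was read as CellTiter-Glo luminescence after 30 min at room temperature.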

[2] = qHTS assay to identify small molecule agonists of the NFkB signaling pathway - cell viability counter screen (AID 1159515; calls by dose curve; also: series mostly up to about 61 µM; nearly all actives have a fitted effect of over 55% in size)
In short: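 Cells are seeded (2,000 NFkB-bla ME-180 per well), rested overnight, and dosed with DMSO-dissolved compounds for 5 hr at 37 C. Viability is then read by CellTiter-Glo luminescence after 30 min at room temperature.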

[3] = qHTS assay to identify small molecule agonists of the endoplasmic reticulum stress response signaling pathway (AID 1159516; active = well fitted activation curve with a large enough effect in the signal ratio in the repeat runs, not every such curve was filed as active; the % refers to the signal ratio)
In short: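 Cells are seeded at 1,500 per well and incubated overnight. Compounds in DMSO are added for 5 hr at 37 C, then beta-lactamase FRET substrate for 2 hr at room temperature, and fluorescence at 460 and 530 nm is measured.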

[4] = qHTS assay to identify small molecule agonists of the endoplasmic reticulum stress response signaling pathway - cell viability counter screen (AID 1159517; calls by dose curve;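 also: HeLa cells carrying an ER stress response element beta-lactamase reporter; series mostly up to about 61 µM; nearly all actives have a fitted effect of over 50% in size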)
In short: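 In parallel with the ESRE reporter read, cytotoxicity was scored by CellTiter-Glo luminescence (30 min, room temperature) on HeLa ESRE-bla cells dosed for 5 hr.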

[5] = qHTS assay to identify small molecule antagonists of the retinoid-related orphan receptor gamma (ROR-gamma) signaling pathway - cell viability counter screen (AID 1159520); also: nearly all actives have a fitted effect of over 50% in size
In short: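 Tet-on ROR gamma CHO cells were given compounds for 2 hr, then doxycycline hyclate at 1 uM final, and incubated 16 hr at 37 C. Viability was measured as ATP content by CellTiter-Glo luminescence.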

[6] = molecular target: Nuclear receptor ROR-gamma (Homo sapiens) (UniProt P51449); assay: qHTS assay to identify small molecule antagonists of the retinoid-related orphan receptor gamma (ROR-gamma) signaling pathway (AID 1159521;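 also: CHO cells with doxycycline inducible ROR-gamma driving an RORE luciferase reporter; top concentration of the series differs between compounds; nearly all actives have a fitted effect of over 50% in size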)
In short: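 Tet-on ROR-gamma CHO cells with ROR response element-luciferase reporter; compounds added 2 hr before 1 uM doxycycline induction, then 16 hr at 37 C. Antagonism scored as decreased ONE-Glo luminescence.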

[7] = qHTS assay to identify small molecule agonists of the AP-1 signaling pathway - cell viability counter screen (AID 1159525; calls by dose curve; also: nearly all actives have a fitted effect of over 55% in size)
In short: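 Same-well cytotoxicity counter screen of the Tox21 10K library in ME-180 cells. The readout is ATP-dependent luminescence after 5 h compound treatment. Data are normalised to DMSO and tetra n-octyl ammonium bromide controls.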

[8] = qHTS assay to identify small molecule agonists of the AP-1 signaling pathway (AID 1159526; calls by dose curve)
[9] = molecular target: Retinoic acid receptor RXR-alpha (Homo sapiens) (UniProt P19793); assay: qHTS assay to identify small molecule agonists of the RXR signaling pathway (AID 1159527; calls by dose curve; also: nearly all actives have a fitted effect of over 35% in size)
In short: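 GeneBLAzer RXR-alpha-UAS-bla HEK 293T cells in 2% charcoal-stripped FBS medium were exposed to compounds for 16 hr at 37 C in agonist mode. Beta-lactamase reporter read as 460/530 nm FRET ratio after 2 hr substrate loading.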

[10] = qHTS assay to identify small molecule agonists of the RXR signaling pathway - cell viability counter screen (AID 1159529)
In short: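 RXR-alpha-UAS-bla HEK 293T cells in medium with 2% charcoal-stripped FBS were pre-incubated 5 hr, then compound-treated 16 hr at 37 C. Viability was read by CellTiter-Glo luminescence in the same wells as the beta-lactamase assay, with tetraoctyl ammonium bromide as positive control.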

[11] = qHTS assay to identify small molecule antagonists of the retinoid acid receptor (RAR) signaling pathway - cell viability counter screen (AID 1159551); also: nearly all actives have a fitted effect of over 35% in size
In short: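 Cells (C3RL4) are plated, incubated overnight, dosed with compound in DMSO, then given retinol at 1 uM final. After 6 h at 37 C, CellTiter-Glo is added and luminescence read following 30 min at room temperature.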

[12] = qHTS assay to identify small molecule antagonists of the retinoic acid receptor (RAR) signaling pathway (AID 1159552; also: nearly all actives have a fitted effect of over 50% in size)
In short: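 Retinol signaling pathway inhibitors screened in C3RL4 RARE-luciferase reporter cells seeded overnight at 37 C, then compounds added with 1 uM (final) retinol as pathway substrate. After 6 hr at 37 C, luciferase luminescence read after 30 min at room temperature.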

[13] = qHTS assay to identify small molecule antagonists of the estrogen related receptor (ERR) signaling pathway from Tox21 library - cell viability counter screen (AID 1224834); also: nearly all actives have a fitted effect of over 30% in size
In short: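 ERR cells, 2,000/well; 6 h settle at 37 C/5% CO2; pin-tool compound transfer in DMSO; 17.5 h at 37 C; CellTiter-Fluor, 30 min; fluorescence intensity.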

[14] = molecular target: Luciferin 4-monooxygenase (Photinus pyralis) (UniProt P08659); assay: qHTS assay to identify small molecule inhibitors of firefly luciferase (AID 1224835); also: series mostly up to about 120 µM; nearly all actives have a fitted effect of over 25% in size
In short: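 Biochemical qHTS: compounds run as interplate titrations against purified firefly enzyme, with D-luciferin and ATP each at its KM concentration. Light output recorded by CCD imaging.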

[15] = qHTS assay to identify small molecule agonists of the constitutive androstane receptor (CAR) signaling pathway - cell viability counter screen (AID 1224836); also: series mostly up to about 92 µM; nearly all actives have a fitted effect of over 45% in size
In short: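 HepG2 cells stably carrying hCAR and a CYP2B6-2.2kb reporter; 15-concentration compounds plus PK11195 (final 0.75 uM), 23 hr at 37 C/5% CO2. Viability read by CellTiter-Fluor fluorescence.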

[16] = qHTS assay to identify small molecule antagonists of the constitutive androstane receptor (CAR) signaling pathway - cell viability counter screen (AID 1224837); also: series mostly up to about 92 µM; nearly all actives have a fitted effect of over 45% in size
In short: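 Viability was measured with CellTiter-Fluor in a HepG2 line carrying stably transfected hCAR and a CYP2B6-2.2kb construct. Cells were exposed for 23 hr at 37 C to 15 compound concentrations with 50 nM CITCO as agonist.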

[17] = molecular target: Nuclear receptor subfamily 1 group I member 3 (Homo sapiens) (UniProt Q14994); assay: qHTS assay to identify small molecule antagonists of the constitutive androstane receptor (CAR) signaling pathway (AID 1224838);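 also: HepG2 cells stably expressing hCAR with CYP2B6 luciferase reporter stimulated by CITCO; nearly all actives have a fitted effect of over 40% in size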
In short: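 Antagonist mode used CITCO at a final 50 nM to activate CAR in human hepatoma HepG2 cells carrying stable hCAR and a 2.2 kb CYP2B6 promoter-luciferase construct. Compounds were tested at 15 concentrations over 24 h, with luminescence as the end point.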

[18] = qHTS assay to identify small molecule antagonists of the estrogen related receptor signaling pathway with the pleiotropic PPARgamma coactivator (PGC) from Tox21 10K library - cell viability counter screen (AID 1224840; active = well fitted cell-killing curve with a large enough effect in the repeat runs, not every such curve was filed as active; also: nearly all actives have a fitted effect of over 40% in size)
In short: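 Multiplexed viability counter screen in the PGC/ERR cell line: cells treated with DMSO-dissolved compounds for 17.5 hours at 37 C, then viability measured as CellTiter-Fluor fluorescence.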

[19] = qHTS assay to identify small molecule agonists of the retinoic acid receptor (RAR) signaling pathway (AID 1159553)
In short: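 Seed C3RL4 reporter cells at 1,000 per well and incubate overnight at 37 C. Add compounds in DMSO, incubate 6 hr. Add luciferase reagent, wait 30 min at room temperature, read luminescence.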

[20] = molecular target: Nuclear receptor subfamily 1 group I member 3 (Homo sapiens) (UniProt Q14994); assay: qHTS assay to identify small molecule agonists of the constitutive androstane receptor (CAR) signaling pathway (AID 1224839); also: series mostly up to about 92 µM; nearly all actives have a fitted effect of over 15% in size
In short: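 HepG2 cells stably co-transfected with hCAR and a CYP2B6-2.2kb luciferase reporter; compounds at 15 concentrations with 0.75 uM PK11195 present. After 24 hr at 37 C, luciferase read by ONE-Glo luminescence.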

Measured: Potency

Sequence of Luciferin 4-monooxygenase (Photinus pyralis) (P08659 whole entry, looked up): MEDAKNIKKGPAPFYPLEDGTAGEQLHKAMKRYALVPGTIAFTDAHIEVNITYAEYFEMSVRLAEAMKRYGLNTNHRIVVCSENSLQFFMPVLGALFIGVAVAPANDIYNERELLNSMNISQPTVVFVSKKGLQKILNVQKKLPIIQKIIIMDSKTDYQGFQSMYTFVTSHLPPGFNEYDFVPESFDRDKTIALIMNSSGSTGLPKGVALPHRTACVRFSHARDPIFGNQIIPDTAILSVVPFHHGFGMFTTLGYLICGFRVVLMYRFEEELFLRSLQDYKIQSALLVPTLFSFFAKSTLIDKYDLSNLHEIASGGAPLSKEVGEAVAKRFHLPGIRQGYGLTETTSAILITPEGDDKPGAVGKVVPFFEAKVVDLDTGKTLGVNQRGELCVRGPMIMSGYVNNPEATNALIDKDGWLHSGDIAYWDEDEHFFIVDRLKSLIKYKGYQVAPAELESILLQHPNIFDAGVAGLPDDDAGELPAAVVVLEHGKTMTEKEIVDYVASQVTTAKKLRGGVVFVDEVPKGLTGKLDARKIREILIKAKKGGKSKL
Sequence of Retinoic acid receptor RXR-alpha (Homo sapiens) (P19793 whole entry, looked up): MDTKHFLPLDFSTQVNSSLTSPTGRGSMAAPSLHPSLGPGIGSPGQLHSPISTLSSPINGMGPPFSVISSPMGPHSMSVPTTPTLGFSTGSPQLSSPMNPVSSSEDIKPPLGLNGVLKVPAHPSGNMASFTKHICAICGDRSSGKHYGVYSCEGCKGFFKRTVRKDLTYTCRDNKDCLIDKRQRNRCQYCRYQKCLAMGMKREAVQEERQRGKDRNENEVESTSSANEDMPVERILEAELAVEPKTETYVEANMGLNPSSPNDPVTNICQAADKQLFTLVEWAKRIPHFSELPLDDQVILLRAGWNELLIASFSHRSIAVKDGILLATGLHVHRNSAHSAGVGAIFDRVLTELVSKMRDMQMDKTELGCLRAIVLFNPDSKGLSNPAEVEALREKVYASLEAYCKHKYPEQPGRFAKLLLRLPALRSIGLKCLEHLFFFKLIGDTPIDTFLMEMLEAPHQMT
Sequence of Nuclear receptor subfamily 1 group I member 3 (Homo sapiens) (Q14994 whole entry, looked up): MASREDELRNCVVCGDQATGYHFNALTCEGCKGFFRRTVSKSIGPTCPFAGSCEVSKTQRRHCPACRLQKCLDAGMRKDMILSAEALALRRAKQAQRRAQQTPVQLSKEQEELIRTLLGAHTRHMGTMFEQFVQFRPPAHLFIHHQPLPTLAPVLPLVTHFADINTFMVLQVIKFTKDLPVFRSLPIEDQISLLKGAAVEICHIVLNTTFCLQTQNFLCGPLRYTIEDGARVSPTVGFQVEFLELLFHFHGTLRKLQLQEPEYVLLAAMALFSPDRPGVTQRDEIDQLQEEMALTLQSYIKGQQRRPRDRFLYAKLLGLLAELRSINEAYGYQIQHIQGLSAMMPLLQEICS

CCCCN(CCCC)CCCCCCN(CCCC)CCCC
inactive: [1] | [2] | [3] | [4] | [5] | [6] | [7] | [8] | [9] | [10] | [11] | [12] | [13] | [14] | [15] | [16] | [17] | [18]

CCCCCCCCCCCCCCBr
inactive: [1] | [2] | [3] | [4] | [5] | [6] | [7] | [8] | [9] | [10] | [11] | [12] | [19] | [14] | [15] | [16] | [18]

Cc1ccc(O)c(C(=O)c2ccccc2)c1
inactive: [2] | [3] | [4] | [5] | [6] | [7] | [8] | [9] | [10] | [11] | [12] | [19] | [14] | [15] | [16] | [17] | [18]

COC(=O)c1cc(Cl)c(NC(C)=O)cc1OC
inactive: [1] | [2] | [3] | [4] | [5] | [6] | [7] | [8] | [9] | [10] | [11] | [12] | [19] | [14] | [15] | [16] | [17] | [20] | [18]

CC(C)(C)OC=O
inactive: [1] | [2] | [3] | [4] | [5] | [6] | [7] | [8] | [9] | [10] | [11] | [12] | [19] | [13] | [14] | [16] | [18]

CCc1ccc(CC)cc1
inactive: [1] | [2] | [3] | [4] | [5] | [6] | [7] | [8] | [9] | [10] | [11] | [12] | [19] | [14] | [15] | [16] | [18]

C=CCCCCCCCCOC(C)=O
inactive: [1] | [2] | [3] | [4] | [5] | [6] | [7] | [8] | [9] | [10] | [11] | [12] | [19] | [14] | [15] | [16] | [18]

CCN1CCN(C(=O)N[C@@H](C(=O)N[C@@H]2C(=O)N3[C@@H]2SC(C)(C)[C@H]3C(=O)O)c2ccccc2)C(=O)C1=O
inactive: [1] | [2] | [3] | [4] | [5] | [6] | [7] | [8] | [9] | [10] | [11] | [12] | [19] | [14] | [15] | [16] | [18]

C=C(C)C(=O)OCCCC
inactive: [1] | [2] | [3] | [4] | [5] | [6] | [7] | [8] | [9] | [10] | [11] | [12] | [19] | [14] | [15] | [16] | [18]
